# Measurements taken from PubChem BioAssay (NCATS).
# Results filed as inconclusive are left out. Values without a mark were called inactive. The source made the active and inactive calls. The call rests on the fitted dose curve; in most records, active means well fitted cell-killing curve with a large enough effect; inconclusive means small, poorly fitted or top-dose-only effect, or effect the other way; inactive means no such curve, though single readings can be large or run the other way.
# Experiment: Viability qHTS for spleen associated tyrosine kinase inhibitor (SYKi) drug resistant MV4-11 cells (AID 1963824); further: nearly all actives have a fitted effect of over 35% in size
# Settings: SYKi-resistant MV4-11 viability, CellTiter-Glo, 72 h; series mostly up to 45 µM; viability, % of control: at the top concentration
# Procedure, shortened: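 CellTiter-Glo luminescence, read 10 min after reagent addition, reports viability after a 72 hr compound exposure. Cells are an MV4-11 line made resistant to SYK inhibition, seeded at 500 per well onto compound-containing plates.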
# Potency means the concentration at half of the fitted maximal effect.
SMILES,Potency,"viability, % of control"
CN1CCN(CCCN2c3ccccc3Sc3ccc(S(=O)(=O)N(C)C)cc32)CC1,10.6 µM (active),
CC1=C(C(=O)O[C@@H]2O[C@H](COC3OCC(O)C(O)C3O)[C@@H](O)[C@H](O)[C@H]2O)C(C)(C)CCC1 (some centres not stated),,61.9% [at 17.3 µM]
COC(=O)[C@@H]1C2CC3c4[nH]c5ccccc5c4CCN3CC2CC[C@@H]1O (some centres not stated),,80.1%
COc1cc(C(=O)OC[C@@]2(O)CO[C@@H](O[C@H]3[C@H](Oc4ccc(O)cc4)O[C@H](CO)[C@@H](O)[C@@H]3O)[C@@H]2O)cc(OC)c1O,,81.4% [at 17.3 µM]
COC(=O)CC1OC(C)C2=C(O)c3c(O)cccc3C(=O)C23OC13 (configuration not stated),0.57 µM (active),
Cc1ccc(NC(=O)c2ccc(CN3CC[C@H](N(C)C)C3)c(C(F)(F)F)c2)cc1Nc1nccc(-c2cncnc2)n1,7.23 µM (active),
Oc1cccc(Nc2ccnc3[nH]c4ccccc4c23)c1,2.31 µM (active),
O=C(OC1CN2CCC1CC2)N1CCc2ccccc2C1c1ccccc1 (configuration not stated),18.4 µM (active),
Nc1ncnc2c1c(I)cn2[C@@H]1C[C@H](N)[C@@H](O)[C@H]1O,6.51 µM (active),
CC(C)C1NC(=O)C2CCCN2C1=O (configuration not stated),,91.3%
C[C@@H]1O[C@@H](O[C@H]2[C@H](OC(=O)[C@]34CCC(C)(C)C[C@H]3C3=CCC5[C@@]6(C)CC[C@H](O[C@@H]7O[C@H](CO[C@@H]8OC[C@H](O)[C@H](O)[C@H]8O)[C@@H](O)[C@H](O)[C@H]7O)C(C)(C)C6CC[C@@]5(C)[C@]3(C)C[C@H]4O)OC[C@@H](O)[C@@H]2O)[C@H](O)[C@H](O[C@@H]2OC[C@](O)(CO)[C@H]2O)[C@H]1O[C@@H]1OC[C@H](O)[C@H](O[C@@H]2OC[C@@H](O)[C@H](O)[C@H]2O)[C@H]1O (some centres not stated),,88.4% [at 9.25 µM]
C=C1C(=O)O[C@@H]2/C=C(\C)CC/C=C(/C=O)[C@H](OC)[C@@H](OC(=O)C(C)C)[C@@H]12,2.55 µM (active),
